# Measured values reported in PubChem BioAssay (NCI).
# This is part of a sample that, as a whole, favours compounds with a hit. Of some 83,000 tested, about 20% had one in any assay.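 How to read the values: 0–100, growth inhibition (40 = 60% inhibited); 0, no net growth; -100 to 0, cell death (-40 = 40% of starting cells died; -100 = all dead).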 A number with no mark means an inactive call. Active and inactive are the calls of the source. How the source made its calls: active means growth percent below 10; inactive means the rest.
# Legend:
# Assay in all cases: NCI-60 one-dose screen, 48 h (100 = growth as untreated, 0 = no growth, -100 = all killed)
# Conditions in all cases: 10 µM unless noted
# [1] = tested on: DU-145 prostate
# [2] = tested on: K-562 leukemia
# [3] = tested on: MALME-3M melanoma
# [4] = tested on: MDA-MB-231 breast
# [5] = tested on: RXF 393 renal
# [6] = tested on: SF-268 CNS
# [7] = tested on: SF-295 CNS
# [8] = tested on: SF-539 CNS
# [9] = tested on: UACC-257 melanoma
# [10] = tested on: M14 melanoma
# [11] = tested on: HCT-15 colon
# [12] = tested on: HT29 colon
# [13] = tested on: SNB-75 CNS
# [14] = tested on: SNB-19 CNS
# [15] = tested on: U251 CNS
# [16] = tested on: PC-3 prostate
# [17] = tested on: SK-MEL-5 melanoma
# [18] = tested on: UACC-62 melanoma
# [19] = tested on: LOX IMVI melanoma
# [20] = tested on: SK-MEL-28 melanoma
Compound,growth [1],growth [2],growth [3],growth [4],growth [5],growth [6],growth [7],growth [8],growth [9],growth [10],growth [11],growth [12],growth [13],growth [14],growth [15],growth [16],growth [17],growth [18],growth [19],growth [20]
CN(CCC(=O)c1ccccc1)CCC(=O)c1ccccc1,104%,61.7%,105%,97.3%,97.9%,101%,108%,88%,98.6%,94.7%,103%,117%,90.4%,93.1%,98%,95.5%,96.4%,77.9%,75.6%,103%
Cc1nc2c(c(=O)[nH]1)C(c1ccccc1)c1ccc3ccccc3c1O2 (stereo not given),56.2%,11.9%,60.9%,46.6%,27.6%,38.2%,22.8%,14.5%,34.5%,22.2%,23.4%,84.5%,13.1%,30.8%,26.1%,19.7%,36.8%,30.4%,35.2%,57.7%
CCCCNC(=O)Oc1ccc(/C(=C(/C)Cc2ccc(OC)cc2)c2ccc(OCCN3CCCCCC3)cc2)cc1,91.6%,10.3%,99.5%,81.5%,75.1%,83.5%,92.2%,95.4%,94.4%,91.1%,27.8%,3.69% (active),79.2%,85.8%,62.5%,65.5%,82.7%,79.1%,14%,95%
COC(=O)c1c2c(c(C)[n+]([O-])c1C)C(=O)C(NCc1ccc(OC)cc1)=CC2=O,43.9%,11.4%,-92.8% (active),5.7% (active),47.3%,22.5%,66.6%,10.4%,-47.5% (active),13.3%,9.67% (active),9.48% (active),127%,5.27% (active),-13.9% (active),4.67% (active),-53.1% (active),-27.9% (active),19%,61.9%
